From the supplement of paper PMC12340641
The full ranking holds about 1,000 compounds; the median of “relative growth in counter assay (no AraC = 100%, AraC + DMSO = 0%)” is about -1.1, and the highest 2% start at about 20. Only a selection was taken, and the highest values are over-represented in it overall.

System: HEK293FT dCK*-only
Test: relative growth in counter assay (no AraC = 100%, AraC + DMSO = 0%); higher = more growth rescue independent of IKZF1
Settings: compound concentration: 5 uM; AraC concentration: 0.3 uM; overnight pretreatment + 4 days AraC
Experimental: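 Growth recovery screen of the molecular-glue-like (Specs) library. HEK293FT cells expressing a dCK*-IKZF1 fusion (primary) or dCK* alone (counter) were pretreated overnight with compound at 5 uM, then given 0.3 uM AraC for 4 days. Hoechst nuclei were counted by imaging. Primary: normalised to pomalidomide (100%) and DMSO (0%), mean of 2 replicates. Counter: normalised to no-AraC (100%) and AraC+DMSO (0%), single replicate.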

SMILES | relative growth in counter assay [%]
CCC(Oc1ccccc1)C(=O)Nc1ccc(S(=O)(=O)Nc2nc(C)cc(C)n2)cc1 (centres undefined) | -3.58
CC(C)CC(=O)N1CCCC1c1csc(Nc2ccccn2)n1 (centres undefined) | -4
CCCc1cnc(Nc2cccc(C3CCN(C(=O)C4CCCCN4CCCO)CC3)n2)s1 (centres undefined) | -21.2
Cc1ccc(Oc2cccc(N3C(=O)c4ccc(Oc5ccc(N)cc5)cc4C3=O)c2)cc1C | -3.99
O=C(/C=C/c1ccco1)N1CCCC(c2csc(Nc3ccccn3)n2)C1 (centres undefined) | 11.1
O=C(O)CCOCCOCCNc1ccc2c(c1)C(=O)N(C1CCC(=O)NC1=O)C2=O (centres undefined) | -0.35
Cc1ccnc(NS(=O)(=O)c2ccc(NC(=O)C3c4ccccc4Oc4ccccc43)cc2)n1 | -3.45
O=[N+]([O-])c1ccc(S(=O)(=O)Nc2ccc(S(=O)(=O)Nc3ncccn3)cc2)cc1 | 0.33
O=[N+]([O-])c1ccc(S(=O)(=O)Nc2ccccn2)cc1 | -0.83
CCC(C)C(=O)Nc1ccc(S(=O)(=O)Nc2nccc(C)n2)cc1 (centres undefined) | -7.22
Cc1csc(Nc2cccc(C3CN(C(=O)CCOc4ccccc4C)CCO3)n2)n1 (centres undefined) | 49.2
CCCC(C)C(=O)Nc1ccc(S(=O)(=O)Nc2nccc(C)n2)cc1 (centres undefined) | -3.64
CCCOc1ccccc1C(=O)Nc1ccc(S(=O)(=O)Nc2nc(C)cc(C)n2)cc1 | 2.83
COc1ccc(C(=O)Nc2ccc(S(=O)(=O)Nc3nccc(C)n3)cc2)cc1 | -6.7
CC(=O)Nc1ccc(-c2csc(Nc3cccc(C)n3)n2)cc1 | 5.34
Cc1cc(C)nc(SCC(=O)Nc2ccc(S(=O)(=O)Nc3ncccn3)cc2)n1 | 19.9
COc1ccc(CCC(=O)N2CCOC(c3cccc(Nc4ncc(C)s4)n3)C2)cc1 (centres undefined) | 9.66
CC(=O)N1CCCC1c1cccc(Nc2nc(C)cs2)n1 (centres undefined) | -5.77
Cc1cccc(Nc2nc(-c3sc(NC(=O)c4ccccc4)nc3C)cs2)n1 | 60.5
COCC(C)NC(=O)CN1CCC(c2cccc(Nc3nccs3)n2)CC1 (centres undefined) | -1.53
O=C(CCCOc1ccccc1)Nc1ccc(S(=O)(=O)Nc2ncccn2)cc1 | 2.79
Cc1cnc(Nc2cccc(C3CN(C(=O)Cc4ccccc4)CCO3)n2)s1 (centres undefined) | -5.45
O=C(NCc1cnc(Nc2cccc(C3CCN(C(=O)C4CCCCC4)CC3)n2)s1)c1cccc(F)c1 | -9.34
O=C(COc1ccc(F)cc1)N1CCC(c2cccc(Nc3nccs3)n2)CC1 | 6.47
COc1ccc(NC(=O)CN2CCC(c3cccc(Nc4nc(C)cs4)n3)CC2)cc1 | 13.8

SMILES | relative growth in counter assay [%]
CC(C)(C)CC(=O)Nc1ccc(S(=O)(=O)Nc2ncccn2)cc1 | -0.2
COc1nccnc1NS(=O)(=O)c1ccc(NC(=S)NC(=O)/C=C/c2cccs2)cc1 | 8.21
Cc1cnc(Nc2cccc(C3CCN(C(=O)C4C5C=CC(C5)C4C(=O)NCCO)CC3)n2)s1 (centres undefined) | -24.7
Cc1cnc(Nc2cccc(C3CN(C(=O)COc4ccccc4)CCO3)n2)s1 (centres undefined) | -9.61
NC(=O)CN1CCC(Cc2cccc(Nc3nccs3)n2)CC1 | -23.2
Cc1ccc(C)c(OCCCC(=O)Nc2ccc(S(=O)(=O)Nc3ncccn3)cc2)c1 | -2.63
CC(C)C(=O)N1CCCC1c1csc(Nc2ccccn2)n1 (centres undefined) | 6.43
O=C(O)CCCCCNc1cccc2c1C(=O)N(C1CCC(=O)NC1=O)C2=O (centres undefined) | 1.33
CC(=O)Nc1ccc(S(=O)(=O)Nc2nc(C)cc(C)n2)cc1 | -0.14
CC(C)(N)C(=O)N1CCC(c2cccc(Nc3ncc(CC(F)(F)F)s3)n2)CC1 | -21.1
Cc1noc(CCC(=O)N2CCOC(c3cccc(Nc4nc(C)c(C)s4)n3)C2)n1 (centres undefined) | 5.54
COC(=O)C(c1cccc(Nc2ncc(C)s2)n1)C1CCN(C(=O)C2(NC(=O)OC(C)(C)C)CCCCC2)CC1 (centres undefined) | 9.03
COc1ccc(N2C(=O)c3ccc(Oc4ccccc4)cc3C2=O)cc1 | -22.4
CCCCc1cnc(Nc2cccc(C3CCN(C(=O)[C@@H]4CCCN4CCO)CC3)n2)s1 | 2.3
CCCc1cnc(Nc2cccc(C3CCN(C(=O)[C@@H](N)C(C)O)CC3)n2)s1 (some centres undefined) | -24.9
Cc1cnc(Nc2cccc(C3CN(C(=O)C4CCCO4)CCO3)n2)s1 (centres undefined) | -14.9
O=C(Nc1ccc(S(=O)(=O)Nc2ccccn2)cc1)c1cc2ccccc2o1 | -2.82
COc1ccc(C(=O)Nc2ccc(S(=O)(=O)Nc3cc(C)nc(C)n3)cc2)cc1 | -14
COc1ccc(C(=O)Nc2ccc(S(=O)(=O)Nc3ncccn3)cc2)cc1OC | -2.72
CC(C)c1cnc(Nc2cccc(C3CCN(C(=O)C4CCCCC4)CC3)n2)s1 | 11
CCCc1cnc(Nc2cccc(C3CCN(C(=O)C4CCCCN4CC(=O)O)CC3)n2)s1 (centres undefined) | -19.3
CCCCc1cnc(Nc2cccc(C3CCN(C(=O)C4(C)CCCN4C(=O)OC(C)(C)C)CC3)n2)s1 (centres undefined) | 5.27
Cc1cnc(Nc2cccc(C3CN(C(=O)C4CCCC4)CCO3)n2)s1 (centres undefined) | -17
Cc1cnc(Nc2cccc(C3CCN(CC(=O)N4CCC(C)CC4)CC3)n2)s1 | -9.8
